Measured values: PubChem BioAssay (NCATS)
Inconclusive results are not listed. Where a call stands in place of a potency, no number is given. Values without a mark were called inactive. Calls of active or inactive are those of the source. Calls follow the shape of the dose curve; as a rule, active = well fitted curve in the direction sought with a large enough effect; inconclusive = small, poorly fitted or top-dose-only effect, or another doubt; inactive = no such curve, though single readings can be large; an effect the other way counts as inactive or inconclusive.

Experiments:
[1] = biological target: Cellular tumor antigen p53 (Homo sapiens) (UniProt P04637); assay: Primary qHTS for small molecule compounds that upregulate eGFP-tagged delta133p53alpha (in N-terminal) cells. (AID 2060322); conditions: NCI-H358 eGFP-delta133p53alpha fluorescence, 24 h; activation: stronger effect = higher value; also: nearly all actives have a fitted effect of over 75% in size; also: potency is read from the fitted curve at half-maximal effect; as to activation: series mostly up to about 56 µM
Outline: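 NCI-H358 cells pre-induced 24 h with 10 ng/ml doxycycline to express N-terminal eGFP-delta133p53alpha, then dosed 24 h at 37C without doxycycline; fixed, Hoechst-stained, GFP intensity by laser scanning cytometry, normalized to DMSO (0%) and 57.5 uM 5-azacytidine (100%).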

[2] = biological target: Aldehyde dehydrogenase, mitochondrial (Homo sapiens) (UniProt P05091); assay: qHTS for Inhibitors of the Aldehyde Dehydrogenase Family (ALDH2) Primary screen (AID 2061308); also: nearly all actives have a fitted effect of over 55% in size
[3] = biological target: Retinaldehyde dehydrogenase 3 (Homo sapiens) (UniProt P47895); assay: qHTS for Inhibitors of the Aldehyde Dehydrogenase Family (ALDH1A3) Primary screen (AID 2061315)

Chain of Cellular tumor antigen p53 (Homo sapiens) (P04637 whole entry, looked up): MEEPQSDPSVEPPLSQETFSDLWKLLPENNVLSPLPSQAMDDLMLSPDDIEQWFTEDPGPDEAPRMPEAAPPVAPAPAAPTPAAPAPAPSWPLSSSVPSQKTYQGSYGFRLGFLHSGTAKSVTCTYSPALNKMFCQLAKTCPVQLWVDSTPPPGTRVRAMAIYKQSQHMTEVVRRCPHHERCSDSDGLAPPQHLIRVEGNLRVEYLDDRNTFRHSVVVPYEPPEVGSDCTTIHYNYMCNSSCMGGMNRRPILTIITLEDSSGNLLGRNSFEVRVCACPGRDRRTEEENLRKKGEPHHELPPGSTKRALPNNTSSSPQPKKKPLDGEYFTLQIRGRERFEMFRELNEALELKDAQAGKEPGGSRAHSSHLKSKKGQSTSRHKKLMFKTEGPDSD

SMILES | activation [1] [%] | Potency [2] | Potency [3] | Potency [1] | activity change, negative = inhibition [2] | activity change, negative = inhibition [3]
CN1C(=O)c2ccccc2NC(=O)[C@]12O[C@@H]2c1cccc(O)c1 | -1.53 | inactive | inactive | – | – | –
CCC(C)/C=C(C)/C=C/C1=CC2=CC(=O)C3(C)OC(C)(O)C(C(=O)OC)C3C2=CO1 (configuration not stated) | – | inactive | inactive | 13.1 µM (active) | – | –
CC(=O)O[C@@H]1[C@H]2[C@@H](OC(=O)c3ccccc3)[C@@H](C)C[C@]2(O)[C@H](OC(C)=O)[C@@]2(C)[C@@H]3CC(C)(C)C(=O)[C@]3(OC(C)=O)C[C@@]12C | -15.2 | inactive | inactive | – | – | –
C[C@@H]1O[C@@H](O[C@H]2[C@H](O)[C@@H](O[C@@H]3O[C@H](CO)[C@@H](O)[C@H](O[C@@H]4O[C@H](CO)[C@@H](O)[C@H](O)[C@H]4O)[C@H]3O)[C@H](O[C@H]3CC[C@@]4(C)C(=CC[C@@H]5C4CC[C@@]4(C)C5C[C@@H]5OC6(CC[C@@](C)(CO[C@@H]7O[C@H](CO)[C@@H](O)[C@H](O)[C@H]7O)O6)[C@@H](C)[C@@H]54)C3)O[C@@H]2CO)[C@H](O)[C@H](O)[C@H]1OC1OC(CO)C(O)C(O)C1O (some centres not stated) | 13 | – | – | – | -9.01% [at 11.2 µM] | -22.4% [at 11.2 µM]
CC(C)(C)NCc1cc(Nc2ccnc3cc(Cl)ccc23)c2c(c1O)CCCC2 | -11 | – | – | – | -0.555% [at 0.464 µM] | -4.88% [at 0.464 µM]
CNC(C)C(=O)NC(C(=O)N1CCCC1C(=O)Nc1cccc2ncccc12)C(C)C (configuration not stated) | -21 | inactive | inactive | – | – | –
COC(=O)C12CCC(C)C(C)C1C1=CCC3C4(C)CCC(OC(C)=O)C(C)(C)C4CCC3(C)C1(C)CC2 (configuration not stated) | -12.2 | inactive | inactive | – | – | –
COC(=O)[C@@]1(C)CC[C@]2(C(=O)O[C@@H]3O[C@H](CO)[C@@H](O)[C@H](O)[C@H]3O)CC[C@]3(C)C(=CCC4[C@@]5(C)CC[C@H](O[C@@H]6O[C@H](C(=O)O)[C@@H](O)[C@H](O)[C@H]6O)C(C)(C)C5CC[C@]43C)[C@@H]2C1 (some centres not stated) | -16.8 | inactive | inactive | – | – | –
C=C1C[C@]23C[C@H]1CC[C@H]2[C@]1(C)CC[C@H](O)[C@@](C)(C(=O)O)[C@H]1[C@@H]3C(=O)O | -6.11 | inactive | inactive | – | – | –
C=CC(C)(O)CC/C=C(\C)C(=O)OC1CC2(C(=O)O)CCC3(C)C(=CCC4C5(C)CCC(OC6OC(COC7OCC(O)C(O)C7O)C(O)C(OC7OCC(O)C(O)C7O)C6OC6OC(CO)C(O)C(O)C6OC6OCC(O)C(O)C6O)C(C)(C)C5CCC43C)C2CC1(C)C (configuration not stated) | -7.14 | – | – | – | 3.26% [at 11.2 µM] | -4.78% [at 11.2 µM]
CCC(CC)(NC(=O)C(C)C)C(=O)N[C@@H](CCCN=C(N)N)C(=O)NC1(C(=O)NC(c2ccc(F)cc2)c2ccc(F)cc2)CCCC1 | -15.7 | inactive | inactive | – | – | –
OC[C@H]1O[C@@H](OCCc2ccc(O)cc2)[C@H](O)[C@@H](O)[C@@H]1O | -13.7 | inactive | inactive | – | – | –
CC(=O)OC1C=C(C(=O)O)C2(CO)CCC(C)C(C)(CCc3ccoc3)C2C1 (configuration not stated) | -25.2 | inactive | inactive | – | – | –
CC1CCCC[C@H]2C(=O)C=C[C@H](O)[C@@H]2CC(=O)O1 (some centres not stated) | – | inactive | inactive | 23.9 µM (active) | – | –
C=CC(C)(CC/C=C(\C)C(=O)OC)OC1OC(COC(=O)CC(C)(O)CC(=O)O)C(O)C(O)C1O (configuration not stated) | -3.05 | inactive | inactive | – | – | –
CC(C)=CCC[C@](C)(O[C@@H]1O[C@H](CO)[C@@H](O)[C@H](O)[C@H]1O)[C@H]1CC[C@]2(C)[C@@H]1[C@H](O)CC1[C@@]3(C)CC[C@H](O)C(C)(C)C3[C@@H](O[C@@H]3O[C@H](CO)[C@@H](O)[C@H](O)[C@H]3O[C@@H]3O[C@@H](C)[C@H](O)[C@@H](O)[C@H]3O)C[C@]12C (some centres not stated) | -21.4 | inactive | inactive | – | – | –
N#C/C(=C1\Nc2ccccc2S1)c1ccnc(NCCc2cccnc2)n1 | – | inactive | inactive | 19 µM (active) | – | –
CC(=O)c1cc2c(cc1O)OC(C)(C)C=C2 | 14.3 | inactive | inactive | – | – | –
COc1c2c(c(C)c3c1C(=O)OC3)O[C@@]1(C)C[C@@H](OC(C)=O)[C@]34O[C@](OC)(CC[C@]3(C)[C@H]1C2)OC4(C)C | -5.36 | inactive | inactive | – | – | –
C/C1=C\CC[C@]2(C)O[C@@H]2[C@H](O)[C@H](C(C)C)[C@H](OC(=O)/C=C/c2ccccc2)C1 | 6.25 | inactive | inactive | – | – | –
O=[N+]([O-])c1cccc2[nH]c(CNc3nc(N4CCOCC4)nc4c3ncn4-c3ccsc3)nc12 | – | inactive | inactive | 0.301 µM (active) | – | –
CC1OC(O[C@H]2CC[C@@]3(C)C(CC[C@]4(C)C3CC=C3C5CC(C)(C)CC[C@]5(C(=O)OC5OC(CO)C(OC6OC(COC7OCC(O)C(O)C7O)C(O)C(O)C6O)C(O)C5O)CC[C@]34C)C2(C)C)C(O)C(O)C1OC1OCC(OC2OCC(O)C(O)C2O)C(O)C1O (some centres not stated) | -15.3 | – | – | – | -20.7% [at 11.2 µM] | 10.3% [at 11.2 µM]

SMILES | activation [1] [%] | Potency [2] | Potency [3] | Potency [1] | activity change, negative = inhibition [2] | activity change, negative = inhibition [3]
CC(c1c[nH]c2ccccc12)C(O)C(=O)O (configuration not stated) | -11.5 | inactive | inactive | – | – | –
CC1(C)CC[C@]2(C(=O)O)CC[C@]3(C)C(=CCC4[C@@]5(C)CCC(O[C@@H]6OC[C@H](O)[C@H](O)[C@H]6O[C@@H]6O[C@H](CO)[C@@H](O)[C@H](O)[C@H]6O)[C@@](C)(CO)C5CC[C@]43C)[C@@H]2C1 (some centres not stated) | 14.3 | inactive | inactive | – | – | –
C[C@H]1C[C@H]2[C@@H]3CCC4=CC(=O)C=C[C@]4(C)[C@@]3(F)[C@@H](O)C[C@]2(C)[C@@]1(O)C(=O)COP(=O)(O)O | 1 | inactive | inactive | – | – | –
C=C1C(=O)O[C@H]2C3=C(C)CCC[C@]3(C)C(=O)C[C@@H]12 | – | inactive | inactive | 15.1 µM (active) | – | –
COc1cccc(NC[C@@H](O)Cn2c3ccc(Br)cc3c3cc(Br)ccc32)c1 | 29.6 | inactive | inactive | – | – | –
CC1C2=CC(=O)OC2(O)CC2C1C(O)CC1C(C)(CO)CCCC21C (configuration not stated) | -9.16 | inactive | inactive | – | – | –
CC1CC2OC3(OC2C(C)(C)O)C1C1(C)CCC24CC25CCC(O[C@@H]2OC[C@@H](O)[C@H](O)[C@H]2O)C(C)(C)C5CC=C4C1(C)C3O (some centres not stated) | -18.8 | inactive | inactive | – | – | –
CC1=CCC[C@@H]2[C@@](C)(CCc3ccoc3)[C@H](C(=O)O)CC[C@@]12C | 14.3 | inactive | inactive | – | – | –
COc1cc2c(cc1O)CC(O)(CO)C(CO)C2c1ccc(OC2OC(CO)C(O)C(O)C2O)c(OC)c1 (configuration not stated) | -31.3 | inactive | inactive | – | – | –
COC(C(=O)N1Cc2[nH]nc(NC(=O)c3ccc(N4CCN(C)CC4)cc3)c2C1)c1ccccc1 (configuration not stated) | – | inactive | inactive | 23.9 µM (active) | – | –
CC(CCC1(O)OC2CC3C4CC=C5CC(O[C@@H]6O[C@H](CO)[C@@H](O[C@@H]7O[C@@H](C)[C@H](O)[C@@H](O)[C@H]7O)[C@H](O)[C@H]6O[C@@H]6O[C@@H](C)[C@H](O)[C@@H](O)[C@H]6O)CCC5(C)C4CCC3(C)C2C1C)CO[C@@H]1O[C@H](CO)[C@@H](O)[C@H](O)[C@H]1O (some centres not stated) | 8.04 | inactive | inactive | – | – | –
N#Cc1ccc(Nc2nc(-c3ccc(O)cc3O)cs2)cc1C(F)(F)F | – | inactive | inactive | 26.9 µM (active) | – | –
C=CC1C(O[C@@H]2O[C@H](CO)[C@@H](O)[C@H](O)[C@H]2O)OC=C(C(=O)OC)C1CC(=O)O (some centres not stated) | 23.2 | inactive | inactive | – | – | –
C=C1C(=O)OC2/C=C(\CO)CC/C=C(\C=O)CC(OC(=O)CC(C)C)C12 (configuration not stated) | – | inactive | inactive | 14.8 µM (active) | – | –
COc1cc(O)cc(C)c1C(=O)OC1C(CO)OC(n2ccc(=O)[nH]c2=O)C1OC(C)=O (configuration not stated) | -6.11 | inactive | inactive | – | – | –
Cc1ccc(Nc2nnc(-c3ccc([N+](=O)[O-])cc3)o2)cc1Cl | 9.82 | inactive | inactive | – | – | –
CC1(C=O)CC[C@]2(C(=O)O[C@@H]3O[C@H](CO)[C@@H](O)[C@H](O)[C@H]3O)CC[C@]3(C)C(=CCC4[C@@]5(C)C[C@H](O)[C@H](O[C@@H]6OC[C@@H](O)[C@H](O)[C@H]6O)[C@@](C)(CO)C5CC[C@]43C)C2C1 (some centres not stated) | 6.87 | inactive | inactive | – | – | –
C[C@H]1[C@H](C)CC[C@]2(C(=O)O)CC[C@]3(C)C(=CCC4[C@@]5(C)C[C@@H](O)[C@H](O)C(C)(C)C5CC[C@]43C)[C@H]12 (some centres not stated) | -9.16 | inactive | inactive | – | – | –
O=c1c2ccccc2nc2n1CCC2O (configuration not stated) | -3.82 | inactive | inactive | – | – | –
COCC1OC(OC(C)(C)C2CCC3(C)C=C(C4CCC5C4(C)CC(O)C4OC(C(C)(C)OC6OC(CO)C(O)C(O)C6NC(C)=O)CCC45C)CCC3O2)C(NC(C)=O)C(O)C1O (configuration not stated) | -16.8 | inactive | inactive | – | – | –
COc1cc(/C=C/C(=O)OC2CC(C)=C(C(=O)O)/C2=C/CO[C@@H]2O[C@H](CO)[C@@H](O)[C@H](O)[C@H]2O)ccc1O (some centres not stated) | -8.93 | inactive | inactive | – | – | –
CC1CC2(O)OC(=O)C3=C2C(CCC3)[C@@]12C[C@@H](c1ccoc1)OC2=O (some centres not stated) | -12.2 | inactive | inactive | – | – | –
